According to PubChem BioAssay (EPA / NIEHS):
Where “and” joins values, the source holds several entries; their conditions need not be identical. Equal values may be shown once. Results filed as inconclusive are left out. Calls of active or inactive are those of the source. How the source made its calls, unless noted: active means hit-call score of the fitted dose curve at least 0.9, where 1 is the maximum; inactive means score below 0.9.

Legend:
[1] = biological target: Retinoic acid receptor RXR-alpha (Homo sapiens) (UniProt P19793); experiment: ATG_RXRa_TRANS: Attagene TRANS-FACTORIAL HepG2 Assay for human Retinoid X Receptor alpha (RXRa) (AID 2283012; active means hit-call score of the fitted dose curve at least 0.9, where 1 is the maximum)
Summary of the method: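 TRANS format reporting activity of exogenous RXRa-Gal4 chimera in transiently transfected HepG2, 24 h exposure. Reporter transcripts quantified by RT-PCR with capillary electrophoresis, with gain of signal scored relative to DMSO.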

[2] = biological target: human Retinoid X Receptor beta (RXRb), RXRB (gene 6257) (UniProt P28702); experiment: ATG_RXRb_TRANS: Attagene TRANS-FACTORIAL HepG2 Assay for human Retinoid X Receptor beta (RXRb) (AID 2283013; active means hit-call score of the fitted dose curve at least 0.9, where 1 is the maximum)
Summary of the method: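 Readout is reporter transcript induction after 24 h dosing. It is measured by RT-PCR of total RNA followed by fluorescent capillary electrophoresis. HepG2 liver cells carry transfected multiple reporter units driven by an exogenous RXRb-Gal4 fusion; activity is relative to DMSO.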

[3] = read-out: Monocyte Chemoattractant Protein-1 (MCP1), CCL2 (gene 6347); experiment: BSK_3C_MCP1: BioMAP Diversity Plus: 3C Assay for Monocyte Chemoattractant Protein-1 (MCP1) Biomarker Activity (AID 2283017); settings: primary human endothelial cells (HUVEC); actives raise or lower the signal
Summary of the method: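 Human umbilical vein endothelial cells (3C system) exposed to chemicals for 24 h; MCP-1 quantified by ELISA against the DMSO baseline with bidirectional fitting, and parallel SRB staining used to assess cytotoxicity.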

[4] = read-out: Monocyte Chemoattractant Protein-1 (MCP1), CCL2 (gene 6347); experiment: BSK_4H_MCP1: BioMAP Diversity Plus: 4H Assay for Monocyte Chemoattractant Protein-1 (MCP1) Biomarker Activity (AID 2283018); settings: primary human endothelial cells (HUVEC); actives raise or lower the signal
Summary of the method: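 ELISA of MCP-1 (CCL2) 24 h after chemical dosing of HUVEC in the BioMAP 4H system. Gain or loss versus DMSO fitted; parallel SRB staining (560 nm) tracked overt cytotoxicity.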

[5] = read-out: Human Leukocyte Antigen - DR isotype (HLADR), HLA-DRA (gene 3122); experiment: BSK_3C_HLADR: BioMAP Diversity Plus: 3C Assay for Human Leukocyte Antigen - DR isotype (HLADR) Biomarker Activity (AID 2283019); settings: primary human endothelial cells (HUVEC); actives raise or lower the signal
Summary of the method: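 HUVEC monoculture, HLA-DR measured by ELISA 24 h after chemical dosing. Fitted bidirectionally against DMSO baseline; parallel SRB staining assessed cytotoxicity, with 3C proliferation read by SRB at 48 h.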

[6] = read-out: Interleukin-8 (IL8), CXCL8 (gene 3576); experiment: BSK_3C_IL8: BioMAP Diversity Plus: 3C Assay for Interleukin-8 (IL8) Biomarker Activity (AID 2283020); settings: primary human endothelial cells (HUVEC); actives raise or lower the signal
Summary of the method: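 IL-8 was measured by ELISA in HUVEC cultures 24 h after chemical dosing, with gain or loss of signal fitted relative to DMSO. Parallel SRB total-protein staining tracked overt cytotoxicity.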

[7] = read-out: Monokine induced gamma interferon (MIG), CXCL9 (gene 4283); experiment: BSK_3C_MIG: BioMAP Diversity Plus: 3C Assay for Monokine induced gamma interferon (MIG) Biomarker Activity (AID 2283021); settings: primary human endothelial cells (HUVEC); actives raise or lower the signal;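 on AC50: MIG protein level measured by immunoassay in the treated endothelial cultures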
Summary of the method: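 ELISA measurement of MIG in human umbilical vein endothelial cells 24 h after treatment. Cytotoxicity tracked by SRB staining in parallel cultures; gain or loss of signal fitted relative to DMSO.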

[8] = BSK_3C_SRB: Viability Assessment in the BioMAP Diversity Plus: 3C Assay (AID 2283023); settings: primary human endothelial cells (HUVEC);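 further: fitted both ways against DMSO so a hit may be signal rise or drop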
Summary of the method: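 Human umbilical vein endothelial cells in the 3C system, treated 24 h. Total protein measured by 0.1% sulforhodamine B staining after 10% TCA fixation, read at 560 nm; bidirectional fit versus DMSO.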

[9] = read-out: Matrix Metallopeptidase 1 (MMP1), MMP1 (gene 4312); experiment: BSK_BE3C_MMP1: BioMAP Diversity Plus: BE3C Assay for Matrix Metallopeptidase 1 (MMP1) Biomarker Activity (AID 2283024); settings: primary human bronchial epithelial cells; actives raise or lower the signal
Summary of the method: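 ELISA measurement of MMP-1 after 24 h compound exposure of primary human bronchial epithelial cells. Changes in either direction fitted relative to DMSO; parallel SRB staining checked overt cytotoxicity.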

[10] = BSK_3C_Vis: BioMAP Diversity Plus: 3C Assay for Morphology Visualization (AID 2283025); settings: primary human endothelial cells (HUVEC);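 further: fitted both ways so gain or loss versus DMSO counts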;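 on AC50: light microscopy image of cell morphology used as background control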
Summary of the method: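 Light-microscopy visualization of HUVEC cultures at 24 h post-treatment, with DMSO as baseline for bidirectional fitting.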

[11] = read-out: Pselectin, SELP (gene 6403); experiment: BSK_4H_Pselectin: BioMAP Diversity Plus: 4H Assay for Pselectin Biomarker Activity (AID 2283026); settings: primary human endothelial cells (HUVEC); actives raise or lower the signal
Summary of the method: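 ELISA of surface P-selectin on HUVEC, 24 h after dosing, with parallel SRB staining (0.1% after 10% TCA fixation, 560 nm) for overt cytotoxicity. Activity fitted in both directions relative to DMSO.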

[12] = BSK_4H_SRB: Viability Assessment in the BioMAP Diversity Plus: 4H Assay (AID 2283027); settings: primary human endothelial cells (HUVEC);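 further: cells exposed to compound for 24 h before staining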;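 on AC50: curves fitted both ways versus DMSO so AC50 may be loss or gain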
Summary of the method: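 HUVEC, 24 h post-dose; 10% TCA fix, 0.1% SRB stain, A560 nm. Total protein = overt cytotoxicity, parallel to biomarker read. Bidirectional fit vs DMSO baseline.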

[13] = BSK_BE3C_SRB: Viability Assessment in the BioMAP Diversity Plus: BE3C Assay (AID 2283028); settings: primary human bronchial epithelial cells;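 on AC50: fitted both ways so AC50 may mark signal gain or loss versus DMSO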
Summary of the method: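 Human bronchial epithelial primary cells in confluent culture, 24 h after chemical dosing; total protein by 0.1% SRB staining after 10% TCA fixation, read at 560 nm. Bidirectional fitting versus DMSO baseline.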

[14] = read-out: Thrombomodulin, THBD (gene 7056); experiment: BSK_3C_Thrombomodulin: BioMAP Diversity Plus: 3C Assay for Thrombomodulin Biomarker Activity (AID 2283029); settings: primary human endothelial cells (HUVEC); actives raise or lower the signal
Summary of the method: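 ELISA measurement of thrombomodulin on HUVEC surface 24 h after chemical dosing; activity fitted in both directions relative to DMSO vehicle.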

[15] = read-out: Urokinase-type plasminogen activator receptor (uPAR), PLAUR (gene 5329); experiment: BSK_4H_uPAR: BioMAP Diversity Plus: 4H Assay for Urokinase-type plasminogen activator receptor (uPAR) Biomarker Activity (AID 2283030); settings: primary human endothelial cells (HUVEC); actives raise or lower the signal
Summary of the method: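 Human umbilical vein endothelial cells in the 4H system, 24 h after chemical dosing. Cell-surface uPAR measured by ELISA, fitted in both directions versus DMSO; cytotoxicity checked by SRB total protein in parallel cultures.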

[16] = read-out: Vascular endothelial growth factor receptor 2 (Homo sapiens) (UniProt P35968); experiment: BSK_4H_VEGFRII: BioMAP Diversity Plus: 4H Assay for Vascular endothelial growth factor receptor 2 (VEGFR2) Biomarker Activity (AID 2283031); settings: primary human endothelial cells (HUVEC); actives raise or lower the signal;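 on AC50: cell-surface VEGFR2 protein level quantified by ELISA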
Summary of the method: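 Primary human umbilical vein endothelial cells (4H system), 24 h exposure; cell-surface VEGFR2 measured by ELISA. Bidirectional fitting versus DMSO; cytotoxicity checked in parallel by SRB total-protein staining.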

[17] = biological target: human Vitamin D Receptor (VDR), VDR (gene 7421) (UniProt P11473); experiment: ATG_VDR_TRANS: Attagene TRANS-FACTORIAL HepG2 Assay for human Vitamin D Receptor (VDR) (AID 2283022; active means hit-call score of the fitted dose curve at least 0.9, where 1 is the maximum)
Summary of the method: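 HepG2 cells were transiently transfected with GAL4-UAS reporter units and a chimeric VDR-Gal4 construct, then dosed for 24 hours. Reporter mRNA was quantified by RT-PCR, fluorescent labeling, HpaI digestion and capillary electrophoresis; gain of signal analysed vs DMSO.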

[18] = biological target: human Thyroid Receptor alpha (THRa1), THRA (gene 7067) (UniProt P10827); experiment: ATG_THRa1_TRANS: Attagene TRANS-FACTORIAL HepG2 Assay for human Thyroid Receptor alpha (THRa1) (AID 2283014; active means hit-call score of the fitted dose curve at least 0.9, where 1 is the maximum)
Summary of the method: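 HepG2 cells transiently transfected with chimeric NR-Gal4 and GAL4-UAS reporter units, dosed 24 h. Reporter mRNA quantified by RT-PCR, fluorescent labeling, HpaI digestion and capillary electrophoresis; gain-of-signal fit versus DMSO.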

[19] = read-out: E-selectin (Homo sapiens) (UniProt P16581); experiment: BSK_3C_Eselectin: BioMAP Diversity Plus: 3C Assay for Eselectin Biomarker Activity (AID 2283015); settings: primary human endothelial cells (HUVEC); actives raise or lower the signal
Summary of the method: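 Primary human umbilical vein endothelial cells (3C system), read 24 h after compound addition; E-selectin measured by ELISA. Bidirectional curve fitting against DMSO baseline; cytotoxicity by parallel SRB total-protein staining.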

[20] = read-out: Interleukin-1 alpha (IL1a), IL1A (gene 3552); experiment: BSK_BE3C_IL1a: BioMAP Diversity Plus: BE3C Assay for Interleukin-1 alpha (IL1a) Biomarker Activity (AID 2283016); settings: primary human bronchial epithelial cells; actives raise or lower the signal
Summary of the method: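 IL-1a measured by ELISA after 24 h treatment of human primary bronchial epithelial cells, with gain or loss of signal fitted versus DMSO. Parallel cultures stained with SRB gauge overt cytotoxicity.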

Measured: AC50

Sequence of E-selectin (Homo sapiens) (P16581 whole entry, looked up): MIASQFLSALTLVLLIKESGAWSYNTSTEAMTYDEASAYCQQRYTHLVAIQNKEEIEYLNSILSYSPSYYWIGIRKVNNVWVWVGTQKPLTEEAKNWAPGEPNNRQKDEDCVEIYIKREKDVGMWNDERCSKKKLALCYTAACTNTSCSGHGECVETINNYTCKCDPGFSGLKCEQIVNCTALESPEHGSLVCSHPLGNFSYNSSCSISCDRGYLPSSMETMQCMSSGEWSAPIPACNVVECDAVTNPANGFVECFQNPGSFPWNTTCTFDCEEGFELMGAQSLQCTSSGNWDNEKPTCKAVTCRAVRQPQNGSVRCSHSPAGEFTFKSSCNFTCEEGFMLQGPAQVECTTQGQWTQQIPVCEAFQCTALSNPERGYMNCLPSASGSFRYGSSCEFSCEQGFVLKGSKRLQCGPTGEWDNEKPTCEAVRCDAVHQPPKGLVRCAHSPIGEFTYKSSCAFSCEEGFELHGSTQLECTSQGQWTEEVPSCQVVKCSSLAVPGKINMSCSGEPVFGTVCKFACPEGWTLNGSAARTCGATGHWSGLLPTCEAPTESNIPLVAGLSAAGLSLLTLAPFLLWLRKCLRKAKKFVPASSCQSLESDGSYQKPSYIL
Sequence of human Thyroid Receptor alpha (THRa1), THRA (gene 7067) (P10827 whole entry, looked up, the tested form may be a part): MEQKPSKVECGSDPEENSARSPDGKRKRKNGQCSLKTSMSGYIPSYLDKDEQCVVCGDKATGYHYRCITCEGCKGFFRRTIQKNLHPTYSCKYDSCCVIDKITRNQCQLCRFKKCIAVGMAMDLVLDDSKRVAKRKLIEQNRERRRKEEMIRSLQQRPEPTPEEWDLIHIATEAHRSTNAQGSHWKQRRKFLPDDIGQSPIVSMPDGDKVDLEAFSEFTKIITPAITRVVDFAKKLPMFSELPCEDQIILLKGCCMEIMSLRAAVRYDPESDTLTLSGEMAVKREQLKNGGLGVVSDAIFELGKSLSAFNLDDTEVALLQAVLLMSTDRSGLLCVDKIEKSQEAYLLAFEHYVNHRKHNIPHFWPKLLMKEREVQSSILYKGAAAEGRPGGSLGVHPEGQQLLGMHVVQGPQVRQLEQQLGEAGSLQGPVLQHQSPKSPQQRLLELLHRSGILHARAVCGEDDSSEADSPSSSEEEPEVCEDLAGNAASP
Sequence of Retinoic acid receptor RXR-alpha (Homo sapiens) (P19793 whole entry, looked up, the tested form may be a part): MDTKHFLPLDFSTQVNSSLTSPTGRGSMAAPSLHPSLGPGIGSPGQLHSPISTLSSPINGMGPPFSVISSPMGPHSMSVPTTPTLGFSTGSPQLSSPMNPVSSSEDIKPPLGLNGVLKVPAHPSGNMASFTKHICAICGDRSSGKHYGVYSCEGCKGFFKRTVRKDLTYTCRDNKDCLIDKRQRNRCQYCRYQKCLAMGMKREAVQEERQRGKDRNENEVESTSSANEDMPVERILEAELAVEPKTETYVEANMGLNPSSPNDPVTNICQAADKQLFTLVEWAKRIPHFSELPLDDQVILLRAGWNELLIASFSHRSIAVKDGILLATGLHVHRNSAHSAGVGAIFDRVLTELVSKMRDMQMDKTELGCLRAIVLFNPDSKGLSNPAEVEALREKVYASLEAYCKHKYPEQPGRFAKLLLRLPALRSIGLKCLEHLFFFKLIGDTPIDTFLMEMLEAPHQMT
Sequence of human Vitamin D Receptor (VDR), VDR (gene 7421) (P11473 whole entry, looked up, the tested form may be a part): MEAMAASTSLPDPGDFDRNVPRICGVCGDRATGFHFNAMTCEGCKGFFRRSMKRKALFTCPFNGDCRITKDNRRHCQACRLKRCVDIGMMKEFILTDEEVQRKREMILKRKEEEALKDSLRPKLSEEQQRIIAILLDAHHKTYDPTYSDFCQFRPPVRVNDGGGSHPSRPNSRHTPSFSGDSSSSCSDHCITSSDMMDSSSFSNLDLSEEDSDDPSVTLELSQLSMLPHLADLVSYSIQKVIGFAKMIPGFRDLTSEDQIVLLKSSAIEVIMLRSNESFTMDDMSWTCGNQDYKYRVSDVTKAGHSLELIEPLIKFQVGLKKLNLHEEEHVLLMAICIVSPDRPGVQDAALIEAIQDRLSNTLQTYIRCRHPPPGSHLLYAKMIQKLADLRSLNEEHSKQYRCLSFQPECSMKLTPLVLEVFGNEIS
Sequence of human Retinoid X Receptor beta (RXRb), RXRB (gene 6257) (P28702 whole entry, looked up, the tested form may be a part): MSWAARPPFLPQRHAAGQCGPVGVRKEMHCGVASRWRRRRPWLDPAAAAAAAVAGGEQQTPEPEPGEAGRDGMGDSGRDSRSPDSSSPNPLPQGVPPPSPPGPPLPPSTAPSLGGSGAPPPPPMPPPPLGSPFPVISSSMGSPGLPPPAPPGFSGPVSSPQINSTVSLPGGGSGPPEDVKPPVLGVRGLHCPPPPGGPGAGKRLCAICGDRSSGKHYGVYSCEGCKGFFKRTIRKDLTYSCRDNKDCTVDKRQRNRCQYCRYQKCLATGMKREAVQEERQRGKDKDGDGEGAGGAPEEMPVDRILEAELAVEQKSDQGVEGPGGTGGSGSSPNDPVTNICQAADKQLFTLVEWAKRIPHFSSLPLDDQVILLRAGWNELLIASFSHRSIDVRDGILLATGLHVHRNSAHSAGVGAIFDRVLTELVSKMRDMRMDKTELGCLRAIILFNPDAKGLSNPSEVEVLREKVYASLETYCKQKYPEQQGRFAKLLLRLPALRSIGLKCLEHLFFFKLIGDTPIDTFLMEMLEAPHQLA

CC1=NN(c2ccccc2)C(=O)C1
not listed: [17] | [18] | [19] | [20]
inactive: all other assays above

CC(C)(O)C(=O)c1ccccc1
inactive: [1] | [2] | [17]

C=CCOCC(CO)(CO)CO
inactive: [1] | [2] | [17]

CCC(=O)C=Cc1ccc(OC)cc1
inactive: [1] | [18]

CC[N+](CC)(CC)Cc1ccccc1
not listed: [18] | [20]
inactive: all other assays above

C=CC(C)(CCC=C(C)C)OC(C)=O (configuration not stated)
active: [3] 35.2 µM | [4] 27 µM | [5] 28.2 µM | [8] 28.9 µM | [10] 37.4 µM | [11] 31 µM | [12] 34.2 µM | [15] 28.9 µM | [16] 31.5 µM
inactive: [1] | [2] | [20] | [6] | [7] | [17] | [13] | [14]

O=CC(F)(F)C(F)(F)C(F)(F)F
inactive: [1] | [2] | [18] | [17]

O=C1Cc2ccccc2N1c1c(Cl)cccc1Cl
inactive: [1] | [2] | [17]

CC(C)(C)C1CCCCC1O (configuration not stated)
inactive: [1] | [18]

CCCCC(CC)C(=O)O (configuration not stated)
not listed: [9] | [17] | [18] | [20]
inactive: all other assays above

CCCCCCCCCCCC[N+](C)(C)Cc1ccccc1
inactive: [1] | [18]

Cc1cc(=O)oc2cc(O)ccc12
inactive: [1] | [2] | [17]

Cc1ccc(C(=O)c2ccccc2)cc1
active: [2] 75.9 µM | [19] 28.2 µM | [3] 4.38 µM | [4] 27 µM | [5] 28.2 µM | [6] 15.6 nM | [8] 31.5 µM | [10] 38.9 µM | [11] 31.2 µM | [12] 36.5 µM
inactive: [1] | [7] | [13] | [14] | [15] | [16]

O=C(Nc1ccc(Cl)c(Cl)c1)c1cc(Cl)cc(Cl)c1O
inactive: [1] | [2] | [17]
active: [18] 1.35 µM

CCCCCCc1ccc(N)cc1
inactive: [1] | [2] | [17]

O=S(=O)(O)C(F)(F)C(F)(F)C(F)(F)C(F)(F)C(F)(F)C(F)(F)C(F)(F)C(F)(F)C(F)(F)C(F)(F)F
active: [20] 13.3 µM and 10.6 µM | [8] 18.5 µM and 14.5 µM | [13] 12.9 µM and 10.8 µM
not listed: [9] | [10] | [18] | [19]
inactive: all other assays above

CC(=O)Nc1ccc(S(N)(=O)=O)cc1
inactive: [1] | [2] | [17]

O=S(=O)(O)c1ccc2cc(O)ccc2c1
inactive: [1] | [2] | [18] | [17]

NC(=NCCCCCCN=C(N)/N=C(\N)Nc1ccc(Cl)cc1)/N=C(\N)Nc1ccc(Cl)cc1
inactive: [1] | [2]
active: [3] 5.59 µM | [4] 1.47 µM | [5] 4.82 µM | [6] 3880 nM | [7] 9.77 µM | [8] 4.85 µM | [11] 4.81 µM | [12] 4.85 µM | [13] 4.74 µM | [14] 6.15 µM | [15] 4.47 µM | [16] 4.47 µM

FC(F)(F)C1(F)C(F)(F)C(F)(F)C(F)(F)C1(F)F
inactive: [1] | [17]

COC1=CC(=O)C[C@@H](C)[C@]12Oc1c(Cl)c(OC)cc(OC)c1C2=O
not listed: [2] | [9] | [10] | [17] | [19]
inactive: all other assays above

CC(C)CCOCCC(C)C
inactive: [1] | [17]

CCCCCCCCC(C)=O
inactive: [1] | [17]

Cc1ccc(C)c(S(=O)(=O)O)c1
inactive: [1] | [18] | [17]

CC(=O)Nc1ccc(O)cc1
not listed: [2] | [17] | [19] | [20]
inactive: all other assays above

C=CC(=O)OCCN(CC)CC
inactive: [1] | [18] | [17]
